PubChem BioAssay

Assay: hepatitis C replication reporter changes, two-sided – Huh7 cells, luciferase reporter, HCV replication inhibitor project, primary screen (AID 1109);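 also: huh7 hepatoma cells harbouring a luciferase neomycin HCV replicon reporter; luciferase luminescence as measure of HCV replicon replication; test concentration not given here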
Conditions: Huh7 HCV replicon luciferase reporter, 48 h; higher = more signal

SMILES | z-score
CO[C@H]1COC(=O)[C@@H](C)COC(=O)[C@H](Cc2ccccc2)NC(=O)CC=C[C@H]1C | -0.082
C=CCC(OC(C)=O)[C@@H]1[C@@H](N(Cc2cccc3ccccc23)C(=O)c2ccc(C)cc2)c2cc(OCCCO)ccc2N1C(=O)c1ccc(-c2ccccc2)cc1 (stereo partly drawn) | -0.852
CC(C)[C@H]1NC(=O)[C@@]23C(=O)N[C@@H](Cc4ccccc4)C2[C@H](C)[C@@]2(C)O[C@H]2C3/C=C/C/C=C\CNC(=O)[C@H](C)NC1=O (stereo partly drawn) | 0.631
CO[C@H]1COC(=O)[C@@H](Cc2ccccc2)NC(=O)[C@@H](C)COC(=O)CC=C[C@@H]1C | 0.413
CN1CCC(CCCO)=CC1C1CC1 (stereo not drawn) | 0.306
CC(C)[Si]1(C(C)C)OCc2cc(C3CC3)nc(-c3ccccc3)c21 | -0.222
O=C1c2ccccc2[C@](Cc2ccccc2I)(C(=O)O)[C@H](c2ccc(CO)cc2)N1C1CCCCC1 | -1.33
C[C@@H]1NC(=O)CC=C[C@@H](C)[C@@H]2C=C[C@H](O)[C@@H](COC(=O)[C@H](C)NC(=O)CC=C[C@@H](C)[C@@H]3C=C[C@H](O)[C@@H](COC1=O)O3)O2 | 0.128
C=CCc1cccc([C@@H]2[C@@H](C)CC[C@H]3C(=O)N4[C@H](c5cccc(CC=C)c5)[C@@H](C)CC[C@H]4C(=O)N23)c1 | -3.5
C=CC[C@@]12N=C(c3ccc(OCCCO)cc3)O[C@@H]1c1ccccc1CN(Cc1ccccc1)C2=O | -3.23
COc1ccc([C@H]2C[C@H]3C(Br)=C[C@]2(OC)C(=O)[C@]32CO2)cc1 | -2.26
C=CCOC(=O)[C@@H]1[C@H]2C(=O)O[C@H](c3ccccc3)[C@H](c3ccccc3)N2[C@H](c2ccc(OCCOC(=O)[C@H]3C[C@H]4C(=O)N5CCC[C@H]5C(=O)N4[C@H]3c3ccc(O)cc3)cc2)[C@@]12C(=O)Nc1ccccc12 | -1.31
CC(=O)NCCCC[C@@H]1NC(=O)[C@@H]2C[C@H](C(=O)NCc3ccc(F)cc3)[C@H](c3cccc(OCCO)c3)N2C1=O | -0.0901
O=C(CS)NCCCCCNC(=O)[C@H]1C[C@H]2C(=O)N3CCC[C@H]3C(=O)N2[C@H]1c1ccc(O)cc1 | 0.0187
C=C(COC)/C(=C/C[C@H](OC(C)=O)c1ccc(OCCO)cc1)c1cnc2ccccc2c1 | -0.773
COc1cc([C@@H]2N[C@H](C(=O)O)Cc3c2[nH]c2ccccc32)cc(OC)c1OC | -0.0056
C=CC[C@@]1(C(=O)N2CCOCC2)N=C(c2ccc(OCCCO)cc2)O[C@@H]1c1ccccc1 | -0.802
COCCOC(=O)N1C(=O)[C@@]2(c3cc(C#CC4=CCCCC4)ccc31)[C@H](c1ccc(O)cc1)N1[C@H](c3ccccc3)[C@H](c3ccccc3)OC(=O)[C@H]1[C@@H]2C(=O)N1CCCCCCC1 | -0.387
COCCOC(=O)N1C(=O)[C@@]2(c3cc(C#CC4=CCCCC4)ccc31)[C@H](C(=O)NC[C@H](O)c1ccccc1)[C@H]1C(=O)O[C@H](c3ccccc3)[C@H](c3ccccc3)N1[C@@H]2c1ccccc1OCCO | -3.01
C=CC[C@]1(C(=O)NCC(O)CO)N=C(c2ccc(OCCCO)cc2)O[C@H]1c1ccccc1 (stereo partly drawn) | -0.294
C=CCC(OC(C)=O)[C@@H]1[C@@H](N(Cc2cc3ccccc3o2)C(=O)c2ccc(C)cc2)c2cc(OCCCO)ccc2N1C(=O)c1ccc2ccccc2n1 (stereo partly drawn) | 0.725
CC(C)NC(=O)[C@@]1(Cc2ccccc2I)c2ccccc2C(=O)N(C2CCCCC2)[C@H]1c1ccc(CO)cc1 | -1.21
C=C[C@H](OC)[C@@H](OC(=O)Nc1ccc(SC)cc1)c1ccc(OC)c(O)c1 | 0.899
CCc1cccc(NC(=O)O[C@H]2[C@H](OC(=O)Nc3ccccc3)[C@@H](OC(=O)Nc3ccccc3)[C@@H](OC)O[C@@H]2CO)c1 | -3.51
COCCOC(=O)N1C(=O)[C@@]2(c3cc(C#CCC(C(=O)OC)C(=O)OC)ccc31)[C@H](C(=O)N1CCN(c3ncccn3)CC1)[C@H]1C(=O)O[C@H](c3ccccc3)[C@H](c3ccccc3)N1[C@@H]2c1ccc(O)cc1 | -0.513
COc1ccc(-c2cc3c(c(-c4ccccc4)n2)[Si](C(C)C)(C(C)C)O[C@H]3c2ccccc2)cn1 | -1.4
CCC(=O)[C@]12O[C@@]3([C@@H]4C(=O)OCC[C@@H]41)N(Cc1ccccc1)C(C)=C(C(=O)OC)[C@@H](c1ccccc1)N3C2=O | 0.286
CO[C@@H]1COC(=O)[C@H](C)NC(=O)CC=C[C@@H](C)[C@H](NS(=O)(=O)c2ccc(C)cc2)COC(=O)CC=C[C@@H]1C | 0.108
